# Source: PubChem (National Center for Advancing Translational Sciences (NCATS))
# D2 antagonist: antagonizes the human D2 dopamine receptor; P14416; HEK293 TREx D2 cells, calcium flux, dopamine EC80; inhibition, % at 10 µM; actives 2% (n = 340,000); AID 485344; in the data active = inhibition above about 30%; inactive = below that, where a call was filed; note: 0% is about no effect
# Target sequence (P14416 whole entry, looked up): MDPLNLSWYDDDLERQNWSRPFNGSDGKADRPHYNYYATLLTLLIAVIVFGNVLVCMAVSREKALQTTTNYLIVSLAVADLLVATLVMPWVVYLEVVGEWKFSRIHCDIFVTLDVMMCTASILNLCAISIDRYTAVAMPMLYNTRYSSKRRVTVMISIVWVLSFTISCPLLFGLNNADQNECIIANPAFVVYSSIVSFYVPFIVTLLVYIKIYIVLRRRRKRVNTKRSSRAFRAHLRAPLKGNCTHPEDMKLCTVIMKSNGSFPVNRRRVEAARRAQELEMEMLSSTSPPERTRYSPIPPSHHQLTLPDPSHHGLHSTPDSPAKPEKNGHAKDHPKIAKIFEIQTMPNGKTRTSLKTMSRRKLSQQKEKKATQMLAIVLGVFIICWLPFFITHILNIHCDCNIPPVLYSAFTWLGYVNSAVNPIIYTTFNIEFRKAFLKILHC
#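 Dopamine at EC80 is the agonist stimulus; test compounds precede it by 180 s. Calcium flux read kinetically in a force-coupled, inducible HEK293 T-REx D2 cell line.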
# D2 PAM-1: positive allosteric modulators of human D2 dopamine receptor; P14416; HEK293 T-REx D2, calcium flux, EC20 dopamine potentiation; potentiation, % at 10 µM; actives 0.34% (n = 340,000);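 active = potentiation over 3 SD above the plate norm, cut at about 30% in these data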; note: 0% is about no effect
#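 Tetracycline-induced Hek293 Trex D2 cells, force-coupled to calcium, loaded with no-wash calcium dye. Compound added with 180 s kinetic read for agonism, then EC20 dopamine and a further 180 s read for potentiation.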
# D2 ag-1: activates the human D2 dopamine receptor. HEK293 T-REx D2 cells, calcium flux agonist mode. activation, % at 2 µM. actives 0.53% (n = 340,000). AID 485358;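 active = activation over 3 SD above normal in the single-dose calcium agonist read, cut at about 30% in these data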; note: 0% is about no effect
#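 Calcium-flux readout, 1 cycle/sec over 180 s following compound pin transfer, in inducible HEK293 Trex D2 cells (force-coupled); dopamine controls included. Positive calcium responses during this window marked compounds as potential agonists.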
# D2 PAM-2: potentiates the human D2 dopamine receptor allosterically; DiscoveRx D2 beta-arrestin cells, luminescence, 90 min; 100% = 57 uM dopamine signal; P14416; actives 0.23% (n = 360,000); potentiation, % (concentration not given with the values); in the data active = potentiation above about 50%
#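 PathHunter D2 cells, attached overnight at 37 deg C, received compound in DMSO plus dopamine at EC20 (50 nM final) for 90 min at 37 deg C. Beta-arrestin recruitment was read as luminescence after 1 h with detection reagent at ambient temperature.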
# D2 ag-2: human D2 receptor agonism in beta-arrestin assay; DiscoveRx PathHunter D2 beta-arrestin, luminescence, 90 min; 100% = 57 uM dopamine signal; activation, % (no concentration beside the values); actives 0.084% (n = 360,000); AID 624465; in the data active = activation above about 40%
#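 DiscoveRx PathHunter D2 beta-arrestin cells (2,100/well) attached overnight, then compound-stimulated 90 min at 37 C in HBSS/10 mM HEPES/0.1% Tween-20 buffer; beta-galactosidase complementation read by luminescence after 1 h at ambient temperature. Dopamine 57 uM final (EC100) as control.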
# * hit, by the source's call; . = no result shown; ! = not confirmed by another sample. Most compounds without a hit are left out; they make up all but 2.4% or so of the library.
SMILES,D2 antagonist,D2 PAM-1,D2 ag-1,D2 PAM-2,D2 ag-2
S=C(NCCc1ccccc1)N1CCn2cccc2C1c1cccnc1 (stereo unspecified),37.3*,-17.2,0.4,-18.6,-3.5
S=C(NC1CCCCC1)NC1CC2CCC(C1)N2Cc1ccccc1 (stereo unspecified),76.9*,-8.9,1.2,-22.9,-5.5
CCOc1ccc(C(=O)Nc2ccc3c(c2)OCCO3)cc1OC,2.8,-0.3,0.0,-6.0,-1.7
CCO/C=C1\SC(=S)N(c2ccc(Cl)cc2)C1=O,-7.5,4.0,0.3,-9.0,-5.4
O=C(CCOc1cccc(Br)c1)Nc1ccc(F)c(S(=O)(=O)N2CCOCC2)c1,-7.3,-3.5,1.2,-0.1,-1.7
COc1ccc(C(CC(=O)NCc2ccc(Cl)cc2)N2Cc3ccccc3C2=O)cc1OC (stereo unspecified),.,-6.5,-0.9,.,.
CC(=O)N(Cc1ccco1)c1nc(C(=O)Nc2ccc(Cl)cc2)c(C)s1,10.6,-0.6,-0.3,5.8,-3.5
Cc1ccc(-n2ncc3c(=O)n(CC(=O)NCc4ccco4)cnc32)cc1,9.5,31.2*,-0.9,-8.9,-0.9
COC(=O)c1cc(OC)c(OC)c(OC)c1NC(=O)c1cc(=O)n(C)c(=O)n1C,.,5.9,.,.,.
CCCCCn1c(CN2CCCCC2CC)nc2c1c(=O)n(C)c(=O)n2C (stereo unspecified),3.6,54.5*,-0.3,-4.4,0.0
O=C(CCCOc1ccccc1)N1CCN(C(=O)c2ccco2)CC1,9.0,13.5,0.6,-5.7,-0.1
CC(=O)N1CCCc2cc(S(=O)(=O)N(C)CC(=O)Nc3cccc(Cl)c3C)ccc21,.,-11.4,1.0,.,.
CCOC(=O)C1=C(c2ccccc2)NC(SCC(=O)Nc2cccc(C)c2)=C(C#N)C1c1ccco1 (stereo unspecified),-5.1,-19.2,0.3,2.1,-0.8
O=C(NNC(=O)c1ccccc1Cl)c1cccs1,-6.1,32.4*,.,-20.8,-2.9
CC(=O)Nc1ccc(OCC(O)CN2CCN(c3cc(Cl)ccc3C)CC2)cc1 (stereo unspecified),92.6*,-24.6,19.4,-20.6,-2.6
CCOC(=O)C1C(=O)C=C(/C=C/c2ccc(N(C)C)cc2)CC1c1ccccc1 (stereo unspecified),33.3*,-9.7,52.0*,4.1,0.6
O=S1(=O)CCC(NS(=O)(=O)c2cccc3cccnc23)C1 (stereo unspecified),-7.6,34.2*,-1.4,12.1,-1.1
O=C(CSc1ncccn1)NCc1ccc(Cl)cc1,35.8*,-2.7,-0.4,-2.2,-3.0
COc1ccc(C(=O)Nc2c(O)ccc3ccccc23)cc1OC,.,.,.,17.1,-0.1
COc1ccc(-n2c(Cc3cc(=O)[nH]c(=O)[nH]3)nnc2SCC(=O)Nc2cc(C(F)(F)F)ccc2Cl)cc1,40.8*,-20.0,-0.5,-14.6,-3.3
Nc1ccccc1SCC(=O)Nc1ccc2c(c1)OCO2,-15.2,-7.6,-1.4,-12.6,-2.4
COC(=O)C1=C(Cn2cnc3ccccc32)NC(=O)NC1c1cc(C)ccc1C (stereo unspecified),-8.8,-2.6,0.8,90.7*,51.6*
Cc1ccc(C(=O)CCC(=O)N2CCN(C/C=C/c3ccccc3)CC2)cc1,.,.,.,-16.8,-2.8
O=C(NC(=O)N1CCN(c2cccc(Cl)c2)CC1)c1ccc(Cl)cc1,56.8*,-17.2,4.3,-28.7,5.5
CC1=Nc2ccc(C)cc2/C1=C/c1c(N)n2oc(C)cc2nc1=O,60.6*!,4.4,1.1,-3.3,-1.5
SMILES,D2 antagonist,D2 PAM-1,D2 ag-1,D2 PAM-2,D2 ag-2
Cc1csc(SC(C)C(=O)Nc2ccc(Cl)cn2)n1 (stereo unspecified),43.2*,-17.1,-1.3,-16.2,-4.4
COCCSc1ccccc1C(=O)N1CCN(c2ccccc2OC)CC1,38.1*,3.7,2.1,0.2,-2.4
COCCCNC(=O)c1ccc(CS(=O)(=O)c2ccccc2OC)o1,32.9*,3.4,-1.3,-3.3,0.1
CCOc1ccc(OCC)c(NC(=O)Nc2ccc3c(c2)N(C)C(=O)CS3)c1,64.2*,-19.7,-0.5,-1.0,5.4
CCOC(=O)c1ccccc1NC(=O)CSc1nc(N)cc(=O)[nH]1,-28.3,9.1,0.5,0.8,0.4
CCOC(=O)c1nccnc1C(=O)Nc1ccc(C(F)(F)F)cc1,1.3,-2.5,0.1,-3.1,-4.2
CCCCn1c(CNC(=O)C23CC4CC(CC(C4)C2)C3)nnc1SCC(=O)Nc1nnc(C)s1,6.2,-4.2,-0.4,-3.9,-3.4
Cc1ccc(-c2cc(C(F)(F)F)n3nc(C(=O)NCC45CC6CC(CC(C6)C4)C5)cc3n2)cc1,.,1.2,0.0,.,.
O=C(NC(=S)NC1CCS(=O)(=O)C1)c1ccccc1Br (stereo unspecified),10.9,10.6,0.5,-18.9,-4.1
Cc1cc(OCC(=O)NC(Cc2ccc(Cl)cc2)C(=O)O)c2c(C)c(C)c(=O)oc2c1 (stereo unspecified),4.4,7.6,0.4,-37.1,-7.7
Cc1ccc(S(=O)(=O)NCCC(=O)N2CCN(S(=O)(=O)c3ccccc3)CC2)cc1C,18.0,-9.3,-0.1,-3.4,-8.7
CCN(Cc1cnn(C)c1)C(=O)c1ccc2nc(Cc3cccc(Cl)c3)oc2c1,2.1,-9.1,0.0,0.1,6.4
Cc1c(C)n(-c2ccccc2)c2ncnc(NCCN(C)C)c12,39.7*,-24.7,-0.4,-22.5,-5.6
O=S(=O)(c1ccc(F)cc1)N1CCC(N2CCCCCC2)CC1,42.0*,-8.0,14.1,-13.5,-2.0
O=C(Cn1cnc2nc3c(cc2c1=O)CCCC3)Nc1ccc(F)cc1Cl,.,-1.3,0.1,.,.
CC(=O)Nc1ccc(NC(=O)c2ccc([N+](=O)[O-])cc2Cl)cc1,16.5,-14.8,2.7,-2.4,0.3
OCCC1CN(Cc2cccn2-c2ncccn2)CCN1Cc1ccccc1 (stereo unspecified),30.6*,5.6,-1.8,-14.5,-0.5
C=CCN1CCN(C(=O)c2cc3c(s2)CCC(CC)C3)CC1 (stereo unspecified),45.8*,-17.4,-0.7,-40.7,-6.0
Cc1ccc(S(=O)(=O)N(C)C)cc1NC(=S)NCc1ccco1,39.7*,.,0.3,-43.2,-3.8
COc1cc(C)cc2oc(=O)c(CC(=O)N3CCN(C(=O)C4COc5ccccc5O4)CC3)c(C)c12 (stereo unspecified),37.1*,3.4,-0.8,12.2,5.0
Cc1cc(C)nc(N2CCN(c3nc(C)cc(C)n3)CC2)n1,0.3,-5.2,-1.4,.,.
CCOc1ccc(C(=O)Nc2ccc3c(c2)OCCO3)cc1,-2.4,-4.9,-0.2,-1.0,2.1
OCCNCCOc1ccccc1-c1ccccc1,66.4*,-10.0,3.3,-23.6,2.3
